About 5,900 (0.91%) of roughly 650,000 compounds were called active. The list comes from a sample in which actives are over-represented; it also holds similar structures and randomly drawn compounds. Values without a mark were called inactive. Rule as the data show it: active = inhibition above about 50%; inactive = the rest.
Each compound was assayed against Microphthalmia-associated transcription factor (Homo sapiens) (UniProt O75030) (assay: MITF inhibitors, primary screen, biochemical, AlphaScreen, human (AID 1259374;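 also: 0% = vehicle wells with protein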)). Details: AlphaScreen MITF homodimerization, bead proximity signal; at 2.6 µM; stronger effect = higher value.
Microphthalmia-associated transcription factor (Homo sapiens), sequence (O75030 whole entry, looked up): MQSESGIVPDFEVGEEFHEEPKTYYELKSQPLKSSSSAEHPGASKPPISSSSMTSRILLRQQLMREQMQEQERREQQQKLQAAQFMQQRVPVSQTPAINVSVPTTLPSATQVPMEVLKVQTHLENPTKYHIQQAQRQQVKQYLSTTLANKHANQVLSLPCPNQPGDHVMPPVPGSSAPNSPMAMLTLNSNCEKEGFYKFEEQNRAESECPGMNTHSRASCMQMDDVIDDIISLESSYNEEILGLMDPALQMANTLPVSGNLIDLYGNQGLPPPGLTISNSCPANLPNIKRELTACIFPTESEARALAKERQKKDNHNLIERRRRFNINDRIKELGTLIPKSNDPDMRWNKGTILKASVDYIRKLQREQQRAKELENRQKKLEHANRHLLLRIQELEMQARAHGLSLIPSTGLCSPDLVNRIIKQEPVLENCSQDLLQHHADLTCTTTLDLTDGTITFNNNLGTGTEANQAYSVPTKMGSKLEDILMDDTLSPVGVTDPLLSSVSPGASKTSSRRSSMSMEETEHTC

SMILES | inhibition
COc1cc(C(=O)N/C(=C/c2ccc3c(c2)OCO3)C(=O)NCC(=O)O)cc(OC)c1OC | -4.22%
CS(=O)(=O)Nc1ccc(C(=O)Nc2ccc(Br)c(Cl)c2)cc1 | 11.7%
COC(=O)Cn1cc(-c2ccc([N+](=O)[O-])cc2)nc1SCC(=O)NC(C)(C)C | -1.03%
COc1ccc(S(=O)(=O)N2CCN(CCNC(=O)c3ccc(-c4ccccc4)cc3)CC2)cc1 | 8.93%
CCOc1cc(/C=N/O)ccc1OCc1cccc(F)c1 | 9.06%
Cc1nccn1CC(O)COc1ccc(Br)cc1 (stereo not given) | 4.86%
CC(C)OC(=O)C1=c2/c(=C/c3ccco3)c(N)c(C#N)n2C(=O)C(c2ccco2)S1 (stereo not given) | 14.9%
Cc1cc(OCCN2CCOCC2)nc(N2CCOCC2)n1 | 5.58%
Cc1ccc2oc(-c3ccc(C)c(NC(=O)c4ccc(Cl)c([N+](=O)[O-])c4)c3)nc2c1 | 14.9%
N#Cc1nc(COc2cccc(Cl)c2)oc1NCCCn1ccnc1 | 62.2% (active)
Cc1c(C(=O)Nc2ccc(F)cc2)sc2ncnc(N3CCc4ccccc4C3)c12 | -2.5%
CC(C)n1c(N2CCOCC2)nc2c(Nc3ccc(Oc4ccccc4)cc3)ncnc21 | 9.27%
CCCCNC(=O)/C(=C/c1ccco1)NC(=O)c1ccccc1 | 5.66%
Cc1ccccc1CC1(C2CCN(C(=O)C(C)C)CC2)NC(=O)N(CCCN(C)C)C1=O (stereo not given) | 4.98%
CC(=O)N1CCN(CC(=O)Nc2ccc(C)c(F)c2)CC1 | 52.6% (active)
Cc1cc(NC(=O)c2ccco2)ncc1NC(=O)c1cnccn1 | 6.96%
COc1ccc2c(c1)CC(c1nc(Nc3ccc4cnccc4c3)c3ccccc3n1)CO2 (stereo not given) | 55.2% (active)
CCOC(=O)C(NC(=O)c1ccc(N2CC3CC(C2)c2cccc(=O)n2C3)c(NC(=O)c2cc(OC)cc(OC)c2)c1)C(=O)OCC (stereo not given) | -6.03%
O=C(CN1CCSCC1)N/N=C/c1ccc(F)cc1 | 47%
C=CCc1cc(C)ccc1OCCCn1ccnc1 | 64.5% (active)
COc1ccc(CN2CCC(C(=O)N3CCN(Cc4ccccc4)CC3)CC2)cc1 | 52% (active)
O=C(c1cccnc1N1CCC(Cc2ccccc2)CC1)N1CCCCC1 | 11.1%
O=C(Cc1cccs1)N/N=C\C=C\c1ccco1 | 64.5% (active)
CCc1ccc(C(=O)N2CCN3C(=O)[C@H](CO)NC(=O)[C@H]3C2)cc1 | -8.93%
C=CCc1ccccc1OCCN1CCNCC1 | 26.5%
CC(C)c1ccc(C2/C(=C(/O)c3ccccc3)C(=O)C(=O)N2CCN(C)C)cc1 (stereo not given) | 57.4% (active)
COc1ccc(-c2cnnc(NCc3ccc(Cl)cc3)n2)cc1 | -5.57%
COCCCN(C(=O)c1cc2ccccc2o1)C1(C(=O)Nc2ccccc2)CCCC1 | 6.26%
Cc1cc2c(cc3c(=O)n(CC(=O)N4CCCCCC4)nc(C)n32)s1 | 19.7%
COC(=O)c1sc(NC(=O)c2cccc(OC)c2OC)c(C#N)c1C | 15.6%
